Reference: the supplement of paper PMC4166925
± gives the standard deviation of the averaged measurements. Whole data set: some 33,000 sequences, median “E-score (dimensionless, -0.5 to 0.5)” near -0.049, cut for the highest 2% near 0.37. For the sample, the highest values were picked, then their nearest neighbours and some sequences at random.

Each sequence was assayed on T1, PmTbr T-box DNA-binding domain (GST fusion) (assay: PBM E-score of 8-mer (E-score (dimensionless, -0.5 to 0.5)); Tbr is Tbrain of the sea star Patiria miniata (Pm) or the sea urchin Strongylocentrotus purpuratus (Sp); higher = stronger binding preference). Conditions: the construct has about 5 more residues each side.
T1 sequence: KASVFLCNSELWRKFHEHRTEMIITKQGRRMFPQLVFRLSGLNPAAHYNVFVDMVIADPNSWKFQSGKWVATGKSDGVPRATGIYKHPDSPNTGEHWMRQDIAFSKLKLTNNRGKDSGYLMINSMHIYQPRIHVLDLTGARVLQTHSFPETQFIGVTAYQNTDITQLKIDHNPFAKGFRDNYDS
Method: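 Universal protein-binding microarray (Agilent AMADID 016060, 60-bp probes with a 35-bp variable region) incubated with 200 nM GST-fused Patiria miniata Tbr T-box DNA-binding domain (residues 272-466) in PBS pH 7.5. Scored for every ungapped 8-mer (given with its reverse complement) by the Universal PBM Analysis Suite as E-score (modified Wilcoxon-Mann-Whitney enrichment, range -0.5 to 0.5; >0.45 counts as bound) and Z-score of median probe intensity. Two replicate arrays (datasets 1 and 2).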
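Note: 200 nM protein in PBS on universal arrays averaged over duplicate arrays.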

In order of falling “PBM E-score of 8-mer” value:
1. AGTGTGAA  0.48836 ± 0.00035
2. TGTGTGAA  0.4728 ± 0.0017
3. CGAGGTGC  0.457 ± 0.01
4. CGTGTGAA  0.4524 ± 0.0013
5. GTGACAAC  0.4452 ± 0.0036
6. CGAGGTGA  0.4396 ± 0.0012
7. GTGACAAA  0.428 ± 0.029
8. TGTGAACA  0.4216 ± 0.0014
9. CCTCGCAC  0.42 ± 0.014
10. GCTCGCAC  0.42 ± 0.025
11. GTGACACA  0.416 ± 0.0096
12. AGAGGTGC  0.411 ± 0.0084
13. GGAGGTGA  0.4036 ± 0.0026
14. ACTCGCAC  0.4 ± 0.0077
15. GTGTTGAA  0.4 ± 0.013
16. AACACATT  0.389 ± 0.028
17. GTGTTGGA  0.382 ± 0.0051
18. CACACATC  0.381 ± 0.035
19. TGTGAAAA  0.38 ± 0.057
20. GACACATC  0.372 ± 0.0069
21. GTGACGAA  0.371 ± 0.014
22. CTCACATC  0.3693 ± 0.0021
23. AGAGGTGA  0.352 ± 0.015
24. CACACATG  0.352 ± 0.0023
25. CTGACACA  0.344 ± 0.013
26. CGTGAAAA  0.338 ± 0.026
27. CGCGAACA  0.328 ± 0.007
28. GACACATA  0.322 ± 0.038
29. CGTGAACA  0.321 ± 0.021
30. AGAGGTGG  0.316 ± 0.0057
31. CGCACATC  0.298 ± 0.055
32. CACAGCTG  0.296 ± 0.0054
33. CGTGAGAG  0.265 ± 0.0088
34. CTGACAAC  0.257 ± 0.012
35. AAAAGTGC  0.2475 ± 0.00082
36. CGCTACCA  0.243 ± 0.024
37. GCTCGCAA  0.242 ± 0.015
38. ATGACAAC  0.241 ± 0.054
39. AACACACT  0.229 ± 0.021
40. GGTGAAAA  0.2007 ± 0.0014
41. ATCACATC  0.195 ± 0.058
42. CCGCTATC  0.177 ± 0.0022
43. AGTGTGTA  0.172 ± 0.073
44. AACACGGT  0.133 ± 0.049
45. GTGATTGA  0.125 ± 0.042
46. CGATAAGC  0.124 ± 0.049
47. CTGACAAA  0.12 ± 0.038
48. CCTCGCAA  0.118 ± 0.0037
49. ACAGCTAC  0.115 ± 0.032
50. TATGTGAA  0.11 ± 0.1
51. GACACAGC  0.1102 ± 0.00023
52. GAAGTCTC  0.102 ± 0.062
53. CTGACGAA  0.0955 ± 0.048
54. ACCCTCAA  0.0906 ± 0.052
55. ACTCGCAG  0.0856 ± 0.036
56. CCTCGCAG  0.0735 ± 0.061
57. CTCACATA  0.0666 ± 0.017
58. ACGAATTG  0.0628 ± 0.039
59. CTGTTGGA  0.0599 ± 0.038
60. AGAGTGAA  0.0596 ± 0.056
61. GAGACACA  0.053 ± 0.046
62. GACTCGAC  0.0517 ± 0.016
63. CGAGGTTA  0.0486 ± 0.017
64. CGAACAGC  0.0465 ± 0.011
65. CGTGTGCA  0.0443 ± 0.011
66. CGAGGTCA  0.0395 ± 0.11
67. ACCTTTAT  0.0337 ± 0.024
68. GAGTTGCC  0.0293 ± 0.068
69. CCAACAAC  0.0262 ± 0.0053
70. CGCCTAAG  0.0221 ± 0.02
71. GGAGGTCA  0.0158 ± 0.0067
72. GGTGAACA  0.00576 ± 0.0094
73. ACCGACCC  0.00535 ± 0.068
74. CGTGTGTA  0.00111 ± 0.014
75. ACTCGCAT  -0.0149 ± 0.006
76. GCAGACAA  -0.0224 ± 0.054
77. ATGACAAA  -0.0227 ± 0.073
78. ACCAACTA  -0.0247 ± 0.12
79. ACCATTAA  -0.0404 ± 0.015
80. CAAGCATG  -0.0451 ± 0.032
81. ATTATTCG  -0.0471 ± 0.044
82. TAAGTCTA  -0.0537 ± 0.026
83. ACAGCGCA  -0.0538 ± 0.03
84. CTGTTGAA  -0.0551 ± 0.1
85. CGTTATCC  -0.058 ± 0.009
86. GTAGTCGA  -0.0608 ± 0.0079
87. ATGACGAA  -0.065 ± 0.04
88. AACTGGAG  -0.0661 ± 0.0033
89. ATGTTGGA  -0.0683 ± 0.0083
90. TGTCTAAA  -0.0695 ± 0.011
91. GAAGGACA  -0.0775 ± 0.028
92. ACTCGAAC  -0.0874 ± 0.031
93. CTCTGTGC  -0.0888 ± 0.082
94. GGAGATTA  -0.0891 ± 0.063
95. AAAACATT  -0.0945 ± 0.013
96. CGAGGTAC  -0.1003 ± 0.00044
97. CGCCCTAC  -0.103 ± 0.061
98. ATGTTGAA  -0.107 ± 0.017
99. AGAGGTTC  -0.124 ± 0.022
100. CTACAGGC  -0.125 ± 0.0056
101. ATCCTTCA  -0.143 ± 0.044
102. TGGGTGAA  -0.158 ± 0.043
103. AAGCCAAT  -0.162 ± 0.051
104. CGAGGTCC  -0.166 ± 0.06
105. GCTCGCCC  -0.213 ± 0.052
106. TACTTAAA  -0.246 ± 0.057
107. GATGGTCA  -0.26 ± 0.0048
108. CTGGCTTA  -0.275 ± 0.025
109. AGTTCTTC  -0.293 ± 0.02
110. AGGGCCTC  -0.399 ± 0.0047
